Test [1] deals with Lysosomal acid glucosylceramidase (Homo sapiens) (UniProt P04062). Briefly: Glucocerebrosidase-p2 (AID 348; in the data active = potency below about 10 µM; also: potency is read from the fitted curve at half-maximal effect). To be noted: purified GBA, blue fluorogenic substrate, 40 min. A digest of the protocol: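 Compounds titrated from 0.6 nM upwards against 0.2 nM enzyme in pH 5.9 citric acid/KH2PO4, taurocholate, tween-20; blue fluorogenic substrate 80 uM, 40 min room temperature, stopped and read Ex 365/Em 440 for AC50.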

Test [2] in a line: AP1 Signaling Pathway (AID 357).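 Also: ME-180 reporter cells stimulated with EGF at its EC50 level; % is scaled to controls: 0 for no effect and ±100 for the full control effect.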 To be noted: ME-180 AP-1-bla reporter, EGF-induced, beta-lactamase ratio, 5 h; at 7.69 µM (top of the series) unless noted. A digest of the protocol: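 Modulation of EGF-driven AP-1 transcription was assessed with a beta-lactamase reporter in ME-180 cells. Compound and EC50 EGF were co-incubated 5 hours at 37 °C before 2.5-hour CCF4 loading at room temperature and dual-emission reading.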

Test [3] addresses Cytochrome P450 1A2 (Homo sapiens) (UniProt P05177). Briefly: p450-cyp1a2 (AID 410; calls by dose curve; also: potency is read from the fitted curve at half-maximal effect). To be noted: recombinant CYP1A2, luciferin-ME demethylation, luminescence; series mostly up to 11.4 µM. A digest of the protocol: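 Luminescent readout of luciferin formed from Luciferin-ME by human CYP1A2; data normalized against complete inhibition by 57 uM furafylline. Enzyme 20nM, substrate 100uM at Km, 100mM KPO4 buffer, 60 min reaction at room temperature.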

Test [4] is described as follows: NFAT Signaling Pathway (AID 444).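 Also: carbachol stimulus at about its EC50 of 1 µM final; % is scaled to controls: 0 for no effect and ±100 for the full control effect.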 To be noted: Jurkat NFAT-bla M1, carbachol, beta-lactamase ratio, 5 h; at 7.69 µM (top of the series) unless noted. The gist of the method: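 Jurkat cells carrying an NFAT-driven β-lactamase reporter and co-transfected muscarinic M1 receptor were treated with compound plus carbachol (1 uM final, an EC50 level) for 5 h at 37 °C. CCF4 loading followed for 1 h at RT; 460/530 nm ratio gave %activity.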

The nature of test [5]: Stat Signaling Pathway (AID 446).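 Also: ME-180 cervical cancer cells given 40 pM IL-6 alongside compound; SIE-controlled beta-lactamase reporter measured as 460/530 nm FRET emission ratio; % is scaled to controls: 0 for no effect and ±100 for the full control effect.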 To be noted: ME-180 SIE beta-lactamase reporter, IL-6 stimulated, 5 h; at 7.69 µM (top of the series) unless noted. A digest of the protocol: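 ME-180 cells carrying a SIE-driven beta-lactamase reporter are stimulated with 40 pM IL-6 for 5 h at 37C in the presence of compound. The 460/530 nm FRET substrate ratio is read after 2.5 h at RT. Data are normalised to 300 pM IL-6 and to 125 nM JAK inhibitor controls.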

Test [6] deals with Glucocorticoid receptor (Homo sapiens) (UniProt P04150). Briefly: GR-GFP Redistribution (AID 450;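 active = compounds whose dose series gives a full or clear partial fitted curve of increased nuclear translocation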; also: potency is read from the fitted curve at half-maximal effect). To be noted: U2OS GR-GFP nuclear translocation, laser cytometry, 2 h.
For test [7] the target is unchanged. Kind of test: GR-EFC Redistribution (AID 451; calls by dose curve; also: potency is read from the fitted curve at half-maximal effect). To be noted: CHO-K1 GR-EFC translocation, beta-gal luminescence, 2 h. The gist of the method: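 CHO-K1 cells stably expressing nuclear-localized β-gal enzyme acceptor and GR fused C-terminally to the enzyme donor fragment; ligand-driven nuclear translocation restores β-gal by complementation. Compounds titrated up to 46 uM final, 2 h at 37 °C; luminescence read.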

Test [8] addresses 3',5'-cyclic-AMP phosphodiesterase 4B (Homo sapiens) (UniProt Q07343). Kind of test: qHTS Assay for Inhibitors of PDE-IV (AID 607; active = well fitted activation curve with a large enough effect in the main read-out, with a control signal flat, not every such curve was filed as active; also: % of control where 0% means no effect). To be noted: HEK293 ACTOne CNG channel cells, membrane potential fluorescence; series mostly up to 22.9 µM. The gist of the method: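 HEK293 ACTOne cells with CNG channel (1000/well), endogenous PDE4; membrane potential dye, compounds up to 22.9 uM final. Fluorescence Ex 535/Em 590; RO 20-1724 (100 uM final) as reference.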

Test [9] concerns the target Mitogen-activated protein kinase 10 (Mus musculus) (UniProt Q61831). Kind of test: JNK3 AlphaScreen Assay (AID 530).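 Also: kinase came from lysate of stimulated human HepG2 cells; signal reports phosphorylation of biotinylated GST-cJun 1-79 at Ser73 with 10 µM ATP; % is scaled to controls: 0 for no effect and ±100 for the full control effect.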 To be noted: JNK3 lysate, c-Jun phosphorylation; series mostly up to 11.4 µM. A digest of the protocol: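 Inhibitors reduce antibody binding to phosphorylated biotin-cJun, lowering AlphaScreen luminescence. Lysates from HepG2 cells pre-activated by IL-1beta plus TNF-alpha supplied JNK3; compounds were titrated.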
On the technique in general: Bead proximity is the source of the signal in Alpha formats.

The nature of test [10]: qHTS Assay for Identification of Small Molecule Agonists for Hypoxia Response Element Signaling Pathway (AID 914; active = well fitted activation curve with a large enough effect in the signal ratio, with a control signal flat, not every such curve was filed as active; the % refers to the signal ratio; also: % of control where 0% means no effect). To be noted: ME-180 (cervical carcinoma) HRE-bla reporter, beta-lactamase ratio, CoCl2, 17 h; activation: hits give high values. A digest of the protocol: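 Compounds in a titration series were added to ME-180 reporter cells alongside an EC50 level of CoCl2. After 17 hours, beta-lactamase activity was read as the 460nm/530nm emission ratio of CCF4, giving AC50 values.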
(In qHTS, concentration-response curves come from the screen itself.)

For test [11], the target named is Cytochrome P450 2D6 (Homo sapiens) (UniProt P10635). Kind of test: qHTS Assay for Inhibitors and Substrates of Cytochrome P450 2D6 (AID 891; active = well fitted curve in the direction sought with a large enough effect; an effect the other way counts as inactive or inconclusive;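 also: luciferin methyl ether substrate demethylated by CYP2D6 with NADPH regeneration; % is scaled to controls: 0 for no effect and ±100 for the full control effect; nearly all actives have a fitted effect of over 60% in size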). To be noted: recombinant CYP2D6, luciferin-ME EGE luminescence; series mostly up to 11.4 µM. The gist of the method: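 Human CYP2D6 (5 nM) with 30 uM Luciferin-ME EGE (at Km) in 100 mM KPO4, compound preincubated 10 min, then NADPH regeneration system for 60 min at room temperature. Luciferin read by luminescence; normalized to 1.43 uM quinidine.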

Test [12] concerns the target Cytochrome P450 2C19 (Homo sapiens) (UniProt P33261). Briefly: qHTS Assay for Inhibitors and Substrates of Cytochrome P450 2C19 (AID 899; active = well fitted curve in the direction sought with a large enough effect; an effect the other way counts as inactive or inconclusive; also: % is scaled to controls: 0 for no effect and ±100 for the full control effect; nearly all actives have a fitted effect of over 60% in size). To be noted: recombinant CYP2C19, luciferin-H EGE luminescence; series mostly up to 11.4 µM. A digest of the protocol:
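NADPH-dependent conversion of Luciferin-H EGE (10uM, at KM) by 5nM enzyme in 50mM KPO4, 60 min at 37C following 10 min compound preincubation. Stopped with luciferin detection buffer; luminescence read after 20 min.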

Test [13] has as its target Cytochrome P450 3A4 (Homo sapiens) (UniProt P08684). Briefly: qHTS Assay for Activators of Cytochrome P450 3A4 (AID 885; active = well fitted curve in the direction sought with a large enough effect; an effect the other way counts as inactive or inconclusive; also: nearly all actives have a fitted effect of over 65% in size). To be noted: recombinant CYP3A4, Luciferin-PPXE luminescence, 60 min; series mostly up to 11.4 µM. The gist of the method:
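Human CYP3A4 (20 nM) with Luciferin-PPXE at 25 uM (its KM) in 200 mM KPO4; 10 min compound preincubation, then NADPH regeneration and 60 min reaction at RT. Luciferin read by luminescence; normalized to 57 uM ketoconazole full inhibition.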

In test [14] the target is Cytochrome P450 2C9 (Homo sapiens) (UniProt P11712). Briefly: qHTS Assay for Inhibitors and Substrates of Cytochrome P450 2C9 (AID 883; active = well fitted curve in the direction sought with a large enough effect; an effect the other way counts as inactive or inconclusive; also: potency is read from the fitted curve at half-maximal effect; nearly all actives have a fitted effect of over 60% in size). To be noted: recombinant CYP2C9, luciferin-H luminescence, 60 min; series mostly up to 11.4 µM. The gist of the method:
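A luminogenic readout tracked human CYP2C9 (10nM) converting deoxyluciferin (100uM, at KM) in 25mM KPO4 during 60 min at 37C with regenerated NADPH. Values normalized to 57uM sulphaphenazole as complete inhibition.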

Each structure is given as a SMILES string. Unmarked numbers belong to inactive results. Inconclusive results are not listed. Active and inactive are the calls of the source. Unless noted, calls follow the shape of the dose curve; as a rule, active = well fitted curve in either direction with a large enough effect (not every such curve was filed as active); inconclusive = small, poorly fitted or top-dose-only effect, or another doubt; inactive = flat fitted curve, though single readings scatter.

Chain of Cytochrome P450 2D6 (Homo sapiens) (P10635 whole entry, looked up): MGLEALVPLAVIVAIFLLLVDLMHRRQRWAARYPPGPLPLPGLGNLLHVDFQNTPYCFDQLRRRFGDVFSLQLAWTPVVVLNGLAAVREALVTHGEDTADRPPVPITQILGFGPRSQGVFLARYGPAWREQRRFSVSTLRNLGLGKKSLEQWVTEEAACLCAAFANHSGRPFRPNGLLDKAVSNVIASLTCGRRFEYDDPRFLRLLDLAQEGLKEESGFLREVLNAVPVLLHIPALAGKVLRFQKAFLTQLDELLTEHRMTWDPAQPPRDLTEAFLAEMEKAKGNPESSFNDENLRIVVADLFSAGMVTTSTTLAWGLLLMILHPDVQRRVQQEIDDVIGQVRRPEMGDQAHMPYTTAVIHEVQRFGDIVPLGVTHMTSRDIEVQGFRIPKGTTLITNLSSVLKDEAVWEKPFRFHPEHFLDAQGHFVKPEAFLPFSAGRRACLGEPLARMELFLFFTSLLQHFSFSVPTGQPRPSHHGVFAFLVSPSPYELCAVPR
Chain of 3',5'-cyclic-AMP phosphodiesterase 4B (Homo sapiens) (Q07343 whole entry, looked up): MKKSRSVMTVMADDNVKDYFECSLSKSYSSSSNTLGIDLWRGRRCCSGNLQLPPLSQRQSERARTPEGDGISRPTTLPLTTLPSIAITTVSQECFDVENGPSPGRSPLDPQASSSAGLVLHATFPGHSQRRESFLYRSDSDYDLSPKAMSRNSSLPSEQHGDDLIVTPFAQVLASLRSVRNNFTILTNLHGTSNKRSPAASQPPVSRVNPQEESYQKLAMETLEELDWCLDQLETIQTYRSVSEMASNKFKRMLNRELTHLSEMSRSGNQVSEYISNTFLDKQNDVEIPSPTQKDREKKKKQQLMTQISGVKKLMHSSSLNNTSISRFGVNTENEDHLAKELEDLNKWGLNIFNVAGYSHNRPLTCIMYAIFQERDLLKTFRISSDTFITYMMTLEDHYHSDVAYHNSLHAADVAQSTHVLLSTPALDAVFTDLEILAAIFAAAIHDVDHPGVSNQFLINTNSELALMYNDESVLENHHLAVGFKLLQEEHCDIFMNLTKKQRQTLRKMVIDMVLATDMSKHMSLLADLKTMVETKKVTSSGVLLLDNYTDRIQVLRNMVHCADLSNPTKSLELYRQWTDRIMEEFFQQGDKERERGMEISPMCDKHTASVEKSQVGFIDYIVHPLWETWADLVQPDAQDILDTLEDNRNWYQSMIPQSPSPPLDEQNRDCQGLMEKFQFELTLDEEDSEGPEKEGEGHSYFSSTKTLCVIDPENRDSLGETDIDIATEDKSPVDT
Chain of Cytochrome P450 1A2 (Homo sapiens) (P05177 whole entry, looked up): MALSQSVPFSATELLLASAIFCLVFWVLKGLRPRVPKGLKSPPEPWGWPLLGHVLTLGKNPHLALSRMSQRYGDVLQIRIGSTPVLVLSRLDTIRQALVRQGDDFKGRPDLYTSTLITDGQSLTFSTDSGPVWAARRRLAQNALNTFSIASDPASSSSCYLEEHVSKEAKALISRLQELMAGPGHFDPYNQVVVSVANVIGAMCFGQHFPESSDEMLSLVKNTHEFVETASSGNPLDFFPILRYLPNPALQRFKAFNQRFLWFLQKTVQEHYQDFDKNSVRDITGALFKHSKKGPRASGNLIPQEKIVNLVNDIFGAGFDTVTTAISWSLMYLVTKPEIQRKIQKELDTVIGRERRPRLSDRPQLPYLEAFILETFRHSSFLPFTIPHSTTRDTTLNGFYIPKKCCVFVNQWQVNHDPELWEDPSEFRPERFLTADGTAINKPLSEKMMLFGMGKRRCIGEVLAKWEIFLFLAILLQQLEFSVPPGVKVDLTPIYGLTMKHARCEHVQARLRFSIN
Chain of Glucocorticoid receptor (Homo sapiens) (P04150 whole entry, looked up, the tested form may be a part): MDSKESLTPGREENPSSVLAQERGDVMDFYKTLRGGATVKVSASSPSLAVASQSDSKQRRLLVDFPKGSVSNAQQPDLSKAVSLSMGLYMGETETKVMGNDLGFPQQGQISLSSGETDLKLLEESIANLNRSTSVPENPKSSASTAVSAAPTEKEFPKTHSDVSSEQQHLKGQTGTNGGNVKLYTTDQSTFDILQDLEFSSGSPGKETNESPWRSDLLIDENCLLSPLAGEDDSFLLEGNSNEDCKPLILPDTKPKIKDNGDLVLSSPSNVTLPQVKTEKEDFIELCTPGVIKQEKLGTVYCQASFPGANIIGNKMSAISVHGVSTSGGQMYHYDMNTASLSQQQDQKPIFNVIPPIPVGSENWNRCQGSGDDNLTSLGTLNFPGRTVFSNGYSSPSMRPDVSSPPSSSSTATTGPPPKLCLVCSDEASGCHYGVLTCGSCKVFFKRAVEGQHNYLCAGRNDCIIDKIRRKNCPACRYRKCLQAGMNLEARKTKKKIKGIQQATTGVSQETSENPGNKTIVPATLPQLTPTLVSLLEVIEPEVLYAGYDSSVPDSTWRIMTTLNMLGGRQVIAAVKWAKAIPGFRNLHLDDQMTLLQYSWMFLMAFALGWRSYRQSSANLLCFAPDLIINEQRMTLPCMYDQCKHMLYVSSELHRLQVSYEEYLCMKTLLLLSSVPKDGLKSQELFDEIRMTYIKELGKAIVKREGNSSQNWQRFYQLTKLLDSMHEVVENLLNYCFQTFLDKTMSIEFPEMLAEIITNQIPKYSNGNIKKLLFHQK
Chain of Lysosomal acid glucosylceramidase (Homo sapiens) (P04062 whole entry, looked up): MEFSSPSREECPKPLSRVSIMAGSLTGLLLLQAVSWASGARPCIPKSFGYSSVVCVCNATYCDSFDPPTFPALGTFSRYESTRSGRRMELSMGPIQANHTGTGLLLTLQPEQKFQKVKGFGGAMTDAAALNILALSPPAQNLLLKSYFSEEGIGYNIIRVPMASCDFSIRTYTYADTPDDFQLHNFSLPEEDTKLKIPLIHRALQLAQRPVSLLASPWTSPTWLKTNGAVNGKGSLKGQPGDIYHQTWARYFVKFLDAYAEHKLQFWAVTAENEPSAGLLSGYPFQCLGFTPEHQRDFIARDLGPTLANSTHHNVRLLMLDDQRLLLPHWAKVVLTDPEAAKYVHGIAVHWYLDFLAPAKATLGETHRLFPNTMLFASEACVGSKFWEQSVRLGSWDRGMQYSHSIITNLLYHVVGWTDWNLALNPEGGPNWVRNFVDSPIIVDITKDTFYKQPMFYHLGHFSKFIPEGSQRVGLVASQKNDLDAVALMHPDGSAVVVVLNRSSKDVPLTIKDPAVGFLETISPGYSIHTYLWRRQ
Chain of Cytochrome P450 2C19 (Homo sapiens) (P33261 whole entry, looked up): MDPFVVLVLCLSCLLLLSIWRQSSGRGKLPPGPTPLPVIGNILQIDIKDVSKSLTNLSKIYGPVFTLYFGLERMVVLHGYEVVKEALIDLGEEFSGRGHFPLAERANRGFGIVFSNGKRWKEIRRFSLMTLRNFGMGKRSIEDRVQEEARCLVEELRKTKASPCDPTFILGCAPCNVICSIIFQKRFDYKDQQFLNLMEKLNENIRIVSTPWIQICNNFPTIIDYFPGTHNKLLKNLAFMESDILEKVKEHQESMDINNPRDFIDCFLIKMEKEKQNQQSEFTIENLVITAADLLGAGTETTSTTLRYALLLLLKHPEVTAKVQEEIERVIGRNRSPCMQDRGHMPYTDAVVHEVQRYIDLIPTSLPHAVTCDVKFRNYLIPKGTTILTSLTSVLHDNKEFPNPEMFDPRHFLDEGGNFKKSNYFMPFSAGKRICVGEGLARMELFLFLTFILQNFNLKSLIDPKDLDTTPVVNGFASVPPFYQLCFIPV
Chain of Cytochrome P450 3A4 (Homo sapiens) (P08684 whole entry, looked up): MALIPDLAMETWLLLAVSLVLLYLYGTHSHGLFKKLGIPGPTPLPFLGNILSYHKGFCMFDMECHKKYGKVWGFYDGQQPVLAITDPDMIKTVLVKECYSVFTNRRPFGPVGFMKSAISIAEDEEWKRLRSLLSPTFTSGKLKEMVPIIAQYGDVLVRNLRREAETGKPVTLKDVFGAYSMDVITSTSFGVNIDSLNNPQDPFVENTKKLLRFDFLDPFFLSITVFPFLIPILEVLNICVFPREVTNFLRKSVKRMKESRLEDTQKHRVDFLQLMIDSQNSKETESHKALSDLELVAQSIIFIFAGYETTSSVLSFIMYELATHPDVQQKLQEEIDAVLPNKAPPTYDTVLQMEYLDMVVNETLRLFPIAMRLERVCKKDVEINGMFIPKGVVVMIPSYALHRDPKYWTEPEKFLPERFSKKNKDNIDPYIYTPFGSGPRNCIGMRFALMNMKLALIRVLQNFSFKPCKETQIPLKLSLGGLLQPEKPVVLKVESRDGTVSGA
Chain of Cytochrome P450 2C9 (Homo sapiens) (P11712 whole entry, looked up): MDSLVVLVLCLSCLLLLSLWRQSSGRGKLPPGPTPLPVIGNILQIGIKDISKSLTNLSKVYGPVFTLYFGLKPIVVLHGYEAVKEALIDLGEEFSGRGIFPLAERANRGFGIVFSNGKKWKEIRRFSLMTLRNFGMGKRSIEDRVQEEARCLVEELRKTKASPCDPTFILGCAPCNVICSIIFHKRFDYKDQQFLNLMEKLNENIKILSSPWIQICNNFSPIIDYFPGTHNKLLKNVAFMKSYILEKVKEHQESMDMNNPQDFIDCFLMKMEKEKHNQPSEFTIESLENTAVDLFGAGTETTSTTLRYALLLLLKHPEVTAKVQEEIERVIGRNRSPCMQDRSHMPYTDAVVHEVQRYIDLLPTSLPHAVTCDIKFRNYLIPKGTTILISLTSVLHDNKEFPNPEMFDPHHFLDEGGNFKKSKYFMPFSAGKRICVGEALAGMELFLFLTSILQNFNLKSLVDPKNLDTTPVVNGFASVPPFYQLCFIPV

As to `O=C(O)c1ccc(C(=O)O)c(C(=O)O)c1.[NH-][C@@H]1CCCC[C@@H]1[NH-].[Pt]`, the Potency in test [1] is greater than 11.4 µM; in test [6], greater than 46 µM; in test [7], greater than 9.22 µM. Besides, the results for the activity change, negative = inhibition in test [2] and in test [4] were 0.428% and -9.87%, respectively. Moreover, the Potency entry in test [3] and in [8] was “inactive” in each case. In addition, the activity, negative = inhibition in test [5] was -6.09%.
Regarding `N=C(N)SCCSC(=N)N`, the Potency in test [1] was greater than 11.4 µM; in test [3], 2 µM (active); in test [6] it was greater than 46 µM; in test [7] it was greater than 9.22 µM. Further, the activity change, negative = inhibition in test [2] was 5.54%; in test [4] it was -2.2%. In addition, the activity, negative = inhibition in [5] was 12.3%. The Potency entry in test [9] and in test [8] was “inactive” each time. For the same molecule, the activation in test [10] is -2.21%.
With `Cc1cc(Cc2cc(C)c(N)cc2N)c(N)cc1N`, the Potency in test [1] was greater than 11.4 µM; in test [3] it was 2 µM (active); in test [7] it was greater than 9.22 µM. Also, the activity change, negative = inhibition was -4.79% in [2] and -1.81% in [4]. For the same molecule, the activity, negative = inhibition in test [5] is 1.49%. Further, the Potency entry in test [9] and in [8] was “inactive” throughout.
On to `N/C(CC/C(N)=N/O)=N\O`, for which the results for the Potency in test [1] and in test [7] were greater than 11.4 µM and greater than 9.22 µM, respectively. Also, the activity change, negative = inhibition in test [2] is -3.76%; in test [4], 7.17%. Besides, the Potency result in [3], in test [9], in [8] and in [11] was “inactive” throughout. Moreover, the activity, negative = inhibition in test [5] is -0.993%.
As to `Cc1c(Cl)c(S(N)(=O)=O)cc(S(N)(=O)=O)c1NC(=O)c1ccc(Cl)cc1`, the Potency in test [1] was greater than 11.4 µM; in [7], greater than 9.22 µM. The activity change, negative = inhibition in test [2] is -4.6%; in [4], 5.51%. Besides, the Potency entry in test [3], in test [9], in test [8], in test [11] and in [12] was “inactive” in each case. Moreover, in test [5], the activity, negative = inhibition is 5.58%.
As to `CC1(C)[C@@H]2CC[C@@](C)(C2)[C@H]1OC(=O)c1ccccc1C(=O)O`, the Potency in test [1] was greater than 11.4 µM; in [7] it was greater than 9.22 µM. Besides, the activity change, negative = inhibition was -1.12% in test [2] and 4.7% in [4]. Moreover, the Potency entry in test [3], in [9], in test [8], in [13], in [11] and in [12] was “inactive” each time. For the same molecule, the activity, negative = inhibition in test [5] was -3.05%.
As to `O=C(O)c1cc(C(=O)C(=O)c2cc(C(=O)O)c(O)c3ccccc23)c2ccccc2c1O`, the Potency is greater than 11.4 µM in test [1], greater than 46 µM in test [6], greater than 9.22 µM in test [7] and 0.316 µM (active) in [14]. Also, the values for the activity change, negative = inhibition in [2] and in test [4] were 22.7% and 10.6%, respectively. Moreover, in [3], the Potency result is “inactive”. Further, the activity, negative = inhibition in test [5] was 0.955%.
With `Cc1ccccc1S(=O)(=O)O[C@@H]1NS(=O)(=O)c2ccccc21`, the Potency was greater than 11.4 µM in [1] and greater than 9.22 µM in test [7]. Moreover, the activity change, negative = inhibition in test [2] was 6.97%; in test [3], 13.5% [at 2.29 µM]; in test [4], 10.8%. The activity, negative = inhibition in test [5] is 0.825%. In addition, the Potency result in test [9] and in test [8] was “inactive” in each case.

The values are drawn from PubChem BioAssay (NCATS).
